Laboratory results taken from the supplement of paper PMC11732987, “Enantioselective OTUD7B fragment discovery through chemoproteomics screening and high-throughput optimisation” (Communications Chemistry, 2025).

What was measured:
Assay in all cases: log2 ratio of Biotin-Ahx-Ub-VS probe labelling (fragment/DMSO); higher = less target engagement (more negative = stronger competition), active = hit call of the paper (q ≤ 0.05, log2 ratio ≤ -1)
Details in all cases: compound concentration: 200 uM; treatment time: 3 h
[1] = target: T1, USP19 (UniProt O94966)
T1 sequence (whole entry): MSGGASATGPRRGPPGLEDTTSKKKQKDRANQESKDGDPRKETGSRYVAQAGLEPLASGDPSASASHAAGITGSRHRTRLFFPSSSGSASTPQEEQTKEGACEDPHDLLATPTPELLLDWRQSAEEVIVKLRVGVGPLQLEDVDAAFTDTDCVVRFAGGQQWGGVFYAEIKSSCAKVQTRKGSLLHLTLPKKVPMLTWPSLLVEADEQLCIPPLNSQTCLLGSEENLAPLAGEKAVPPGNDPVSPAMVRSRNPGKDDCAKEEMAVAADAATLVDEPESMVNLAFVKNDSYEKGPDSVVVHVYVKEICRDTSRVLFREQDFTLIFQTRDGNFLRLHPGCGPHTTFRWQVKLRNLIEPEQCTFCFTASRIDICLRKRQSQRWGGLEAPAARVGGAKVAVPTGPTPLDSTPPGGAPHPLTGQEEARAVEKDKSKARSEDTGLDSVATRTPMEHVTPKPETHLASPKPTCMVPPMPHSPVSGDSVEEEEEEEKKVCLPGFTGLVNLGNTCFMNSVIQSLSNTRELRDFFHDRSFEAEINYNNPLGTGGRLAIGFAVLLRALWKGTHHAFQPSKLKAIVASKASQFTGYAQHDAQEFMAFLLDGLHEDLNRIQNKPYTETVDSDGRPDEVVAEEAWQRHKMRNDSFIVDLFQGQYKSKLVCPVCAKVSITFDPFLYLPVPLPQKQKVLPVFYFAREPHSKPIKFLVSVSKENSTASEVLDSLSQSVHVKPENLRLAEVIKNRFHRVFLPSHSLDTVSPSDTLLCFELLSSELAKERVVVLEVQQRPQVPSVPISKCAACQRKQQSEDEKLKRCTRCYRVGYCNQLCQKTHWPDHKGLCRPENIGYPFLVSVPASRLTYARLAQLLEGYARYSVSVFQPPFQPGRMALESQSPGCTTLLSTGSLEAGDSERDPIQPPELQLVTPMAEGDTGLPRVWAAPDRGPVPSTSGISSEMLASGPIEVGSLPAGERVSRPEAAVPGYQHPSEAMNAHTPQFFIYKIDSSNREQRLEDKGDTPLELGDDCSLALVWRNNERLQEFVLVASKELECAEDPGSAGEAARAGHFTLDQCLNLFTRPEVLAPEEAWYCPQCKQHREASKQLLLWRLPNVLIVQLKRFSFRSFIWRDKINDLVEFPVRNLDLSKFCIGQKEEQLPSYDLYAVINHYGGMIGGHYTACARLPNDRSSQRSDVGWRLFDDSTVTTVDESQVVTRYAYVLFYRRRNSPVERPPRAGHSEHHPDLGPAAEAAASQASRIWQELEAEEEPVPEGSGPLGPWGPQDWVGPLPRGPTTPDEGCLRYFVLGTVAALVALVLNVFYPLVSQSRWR
Outline: (§1)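 HEK293T lysate (495 µg per sample, in Tris/CHAPS/IGEPAL buffer with protease inhibitors) was exposed in triplicate for 3 h to fragment at 200 µM or to vehicle, then to Biotin-Ahx-Ub-VS at 0.5 µM final for 1 h. Labelled DUBs were enriched on NeutrAvidin, digested with LysC and trypsin, and analysed by diaPASEF LC-MS/MS. Spectronaut label-free quantities were normalised to the global median, and values are average log2 ratios of fragment over vehicle from an unpaired t-test. Only proteins with ≥2 unique peptides were used.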

[2] = target: T2, USP22 (UniProt Q9UPT9)
T2 sequence (whole entry): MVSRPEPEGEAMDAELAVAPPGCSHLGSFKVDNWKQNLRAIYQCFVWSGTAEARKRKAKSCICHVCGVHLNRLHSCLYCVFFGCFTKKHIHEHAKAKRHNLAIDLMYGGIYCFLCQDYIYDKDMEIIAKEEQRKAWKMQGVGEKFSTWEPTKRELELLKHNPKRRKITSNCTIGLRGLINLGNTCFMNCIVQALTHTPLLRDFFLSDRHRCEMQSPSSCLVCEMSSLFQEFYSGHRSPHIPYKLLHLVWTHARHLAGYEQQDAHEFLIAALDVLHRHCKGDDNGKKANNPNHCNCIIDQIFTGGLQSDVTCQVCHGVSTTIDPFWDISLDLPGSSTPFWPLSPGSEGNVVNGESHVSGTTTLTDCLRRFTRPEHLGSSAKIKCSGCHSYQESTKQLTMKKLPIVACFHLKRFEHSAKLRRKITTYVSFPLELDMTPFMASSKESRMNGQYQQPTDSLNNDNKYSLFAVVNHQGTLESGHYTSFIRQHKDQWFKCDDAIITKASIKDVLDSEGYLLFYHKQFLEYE
Outline: as §1

[3] = target: USP24 (UniProt Q9UPU5)
Outline: as §1

[4] = target: T3, USP25 (UniProt Q9UHP3)
T3 sequence (whole entry): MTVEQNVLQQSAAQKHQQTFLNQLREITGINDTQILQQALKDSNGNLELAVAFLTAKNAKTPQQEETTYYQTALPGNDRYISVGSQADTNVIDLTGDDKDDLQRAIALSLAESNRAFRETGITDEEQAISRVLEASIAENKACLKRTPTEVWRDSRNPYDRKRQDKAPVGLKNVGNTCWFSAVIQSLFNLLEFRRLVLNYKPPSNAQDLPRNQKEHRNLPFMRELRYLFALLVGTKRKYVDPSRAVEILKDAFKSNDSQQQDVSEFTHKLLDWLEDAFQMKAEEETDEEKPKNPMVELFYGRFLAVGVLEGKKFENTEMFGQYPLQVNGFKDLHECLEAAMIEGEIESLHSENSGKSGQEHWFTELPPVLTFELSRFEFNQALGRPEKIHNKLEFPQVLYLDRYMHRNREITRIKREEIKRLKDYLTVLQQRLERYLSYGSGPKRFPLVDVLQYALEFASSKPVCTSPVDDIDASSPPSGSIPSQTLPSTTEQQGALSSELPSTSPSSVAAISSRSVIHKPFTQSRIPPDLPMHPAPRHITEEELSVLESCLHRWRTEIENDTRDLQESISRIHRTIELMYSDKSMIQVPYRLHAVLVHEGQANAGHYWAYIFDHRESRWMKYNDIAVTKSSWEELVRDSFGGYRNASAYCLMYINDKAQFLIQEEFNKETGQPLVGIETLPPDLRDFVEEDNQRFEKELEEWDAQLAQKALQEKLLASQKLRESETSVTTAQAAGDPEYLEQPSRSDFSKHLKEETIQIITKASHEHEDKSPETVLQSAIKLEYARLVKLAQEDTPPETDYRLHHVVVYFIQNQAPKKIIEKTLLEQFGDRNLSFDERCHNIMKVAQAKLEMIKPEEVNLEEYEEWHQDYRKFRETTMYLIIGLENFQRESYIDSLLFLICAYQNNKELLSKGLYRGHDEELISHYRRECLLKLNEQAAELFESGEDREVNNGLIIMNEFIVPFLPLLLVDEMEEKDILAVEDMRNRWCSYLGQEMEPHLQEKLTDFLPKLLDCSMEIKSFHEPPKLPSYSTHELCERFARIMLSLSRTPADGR
Outline: as §1

[5] = target: T4, USP28 (UniProt Q96RU2)
T4 sequence (whole entry): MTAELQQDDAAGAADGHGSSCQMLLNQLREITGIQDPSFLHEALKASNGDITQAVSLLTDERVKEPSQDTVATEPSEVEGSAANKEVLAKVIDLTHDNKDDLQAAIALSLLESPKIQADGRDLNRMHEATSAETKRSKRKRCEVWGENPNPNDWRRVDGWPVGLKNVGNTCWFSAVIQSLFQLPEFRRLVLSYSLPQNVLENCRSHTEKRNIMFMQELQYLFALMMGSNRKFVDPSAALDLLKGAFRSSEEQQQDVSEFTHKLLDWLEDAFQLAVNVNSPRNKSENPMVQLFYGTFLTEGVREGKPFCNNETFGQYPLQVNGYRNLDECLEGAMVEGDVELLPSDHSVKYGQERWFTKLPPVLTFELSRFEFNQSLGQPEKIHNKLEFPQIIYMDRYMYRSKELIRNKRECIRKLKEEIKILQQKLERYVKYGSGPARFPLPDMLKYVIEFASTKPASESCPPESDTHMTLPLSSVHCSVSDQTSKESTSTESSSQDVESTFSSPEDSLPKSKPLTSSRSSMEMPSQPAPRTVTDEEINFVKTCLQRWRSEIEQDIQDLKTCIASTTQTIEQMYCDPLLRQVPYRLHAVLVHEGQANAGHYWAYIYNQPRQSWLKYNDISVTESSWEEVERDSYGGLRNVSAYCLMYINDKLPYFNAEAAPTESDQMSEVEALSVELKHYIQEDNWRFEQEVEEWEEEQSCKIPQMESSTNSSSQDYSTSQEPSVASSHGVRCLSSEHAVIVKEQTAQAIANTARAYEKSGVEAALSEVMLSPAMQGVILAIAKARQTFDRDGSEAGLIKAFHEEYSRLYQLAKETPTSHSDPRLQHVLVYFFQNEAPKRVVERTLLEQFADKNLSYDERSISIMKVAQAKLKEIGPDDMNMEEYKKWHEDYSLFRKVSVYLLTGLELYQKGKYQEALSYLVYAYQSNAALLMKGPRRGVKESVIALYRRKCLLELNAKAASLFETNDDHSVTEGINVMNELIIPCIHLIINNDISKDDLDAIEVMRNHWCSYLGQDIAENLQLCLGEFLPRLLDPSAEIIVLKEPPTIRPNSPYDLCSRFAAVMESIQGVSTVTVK
Outline: as §1

Measured: log2 ratio of Biotin-Ahx-Ub-VS probe labelling

Chain of USP24 (Q9UPU5 whole entry): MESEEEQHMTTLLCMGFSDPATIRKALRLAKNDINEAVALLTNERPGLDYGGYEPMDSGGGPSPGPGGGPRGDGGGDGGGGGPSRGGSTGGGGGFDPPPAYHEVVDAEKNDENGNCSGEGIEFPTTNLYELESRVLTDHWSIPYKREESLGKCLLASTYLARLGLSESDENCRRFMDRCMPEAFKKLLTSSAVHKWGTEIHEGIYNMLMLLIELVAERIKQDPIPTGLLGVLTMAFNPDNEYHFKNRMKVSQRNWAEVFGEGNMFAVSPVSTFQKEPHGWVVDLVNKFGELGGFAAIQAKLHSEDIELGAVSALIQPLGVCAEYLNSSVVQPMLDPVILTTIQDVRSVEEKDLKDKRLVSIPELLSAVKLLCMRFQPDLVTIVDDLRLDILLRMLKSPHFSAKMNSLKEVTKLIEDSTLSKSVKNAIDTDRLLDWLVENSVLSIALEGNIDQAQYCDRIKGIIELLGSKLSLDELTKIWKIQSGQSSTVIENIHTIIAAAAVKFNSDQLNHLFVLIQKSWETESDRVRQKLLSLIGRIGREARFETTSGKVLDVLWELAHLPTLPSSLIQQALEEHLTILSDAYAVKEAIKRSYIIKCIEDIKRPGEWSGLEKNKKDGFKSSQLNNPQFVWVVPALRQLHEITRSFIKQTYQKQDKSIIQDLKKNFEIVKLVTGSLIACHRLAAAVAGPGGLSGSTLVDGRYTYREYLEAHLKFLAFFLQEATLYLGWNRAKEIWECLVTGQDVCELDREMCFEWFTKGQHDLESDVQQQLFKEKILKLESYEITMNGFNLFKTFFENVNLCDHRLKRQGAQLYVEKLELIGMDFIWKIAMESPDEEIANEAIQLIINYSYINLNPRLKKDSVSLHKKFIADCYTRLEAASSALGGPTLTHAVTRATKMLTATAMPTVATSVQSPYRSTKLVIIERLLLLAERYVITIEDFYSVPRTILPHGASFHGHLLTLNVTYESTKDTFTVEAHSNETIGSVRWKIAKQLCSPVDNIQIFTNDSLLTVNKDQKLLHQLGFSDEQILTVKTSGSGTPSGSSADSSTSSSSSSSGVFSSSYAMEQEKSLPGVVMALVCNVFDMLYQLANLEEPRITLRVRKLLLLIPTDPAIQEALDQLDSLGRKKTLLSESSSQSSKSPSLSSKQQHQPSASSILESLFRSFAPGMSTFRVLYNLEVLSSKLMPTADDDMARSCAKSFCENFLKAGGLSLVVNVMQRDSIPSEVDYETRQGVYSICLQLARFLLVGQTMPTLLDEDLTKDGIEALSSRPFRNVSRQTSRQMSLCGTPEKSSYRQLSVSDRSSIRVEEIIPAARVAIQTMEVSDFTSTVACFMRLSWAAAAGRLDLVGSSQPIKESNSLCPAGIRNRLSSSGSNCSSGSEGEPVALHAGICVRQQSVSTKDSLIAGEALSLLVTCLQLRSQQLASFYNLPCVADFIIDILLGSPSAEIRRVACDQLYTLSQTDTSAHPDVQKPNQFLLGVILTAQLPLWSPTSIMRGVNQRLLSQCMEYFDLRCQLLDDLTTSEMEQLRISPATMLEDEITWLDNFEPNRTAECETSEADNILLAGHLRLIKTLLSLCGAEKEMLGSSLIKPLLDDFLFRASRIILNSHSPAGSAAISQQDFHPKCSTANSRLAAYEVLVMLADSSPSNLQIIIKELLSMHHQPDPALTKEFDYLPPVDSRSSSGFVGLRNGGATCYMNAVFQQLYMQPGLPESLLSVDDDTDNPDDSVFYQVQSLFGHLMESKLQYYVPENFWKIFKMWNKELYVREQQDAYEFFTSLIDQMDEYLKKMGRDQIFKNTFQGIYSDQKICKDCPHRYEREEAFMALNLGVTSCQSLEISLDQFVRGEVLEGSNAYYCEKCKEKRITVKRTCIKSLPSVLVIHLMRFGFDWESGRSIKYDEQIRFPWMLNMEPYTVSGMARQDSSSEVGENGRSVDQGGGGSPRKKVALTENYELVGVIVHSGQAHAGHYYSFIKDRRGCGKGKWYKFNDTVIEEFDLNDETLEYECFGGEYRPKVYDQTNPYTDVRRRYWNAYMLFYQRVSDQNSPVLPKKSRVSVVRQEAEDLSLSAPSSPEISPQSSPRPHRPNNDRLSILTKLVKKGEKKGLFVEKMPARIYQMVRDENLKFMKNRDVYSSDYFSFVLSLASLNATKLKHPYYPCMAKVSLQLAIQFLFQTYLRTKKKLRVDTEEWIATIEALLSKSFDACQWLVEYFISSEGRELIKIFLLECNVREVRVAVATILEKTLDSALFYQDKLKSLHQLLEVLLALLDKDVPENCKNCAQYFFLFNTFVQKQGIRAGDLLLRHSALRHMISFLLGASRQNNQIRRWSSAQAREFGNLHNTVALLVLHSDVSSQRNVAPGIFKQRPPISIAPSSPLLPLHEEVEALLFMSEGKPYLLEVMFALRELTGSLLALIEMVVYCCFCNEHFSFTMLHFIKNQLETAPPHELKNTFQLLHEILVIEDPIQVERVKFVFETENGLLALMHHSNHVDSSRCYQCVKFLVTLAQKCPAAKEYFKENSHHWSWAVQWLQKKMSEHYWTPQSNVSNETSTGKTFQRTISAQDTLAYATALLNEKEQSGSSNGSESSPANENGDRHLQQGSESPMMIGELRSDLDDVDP

O=C(CCl)N1CCC(c2nc3ccccc3o2)CC1
inactive: [1] -0.537 | [2] -0.0192 | [3] -0.503 | [4] -0.466 | [5] -0.736
